The results in this text go back to PubChem BioAssay (NCI).

Assay in all cases: NCI-60 one-dose screen, 48 h (100 = growth as untreated, 0 = no growth, -100 = all killed)
One experiment relates to DU-145 prostate. As to conditions: 10 µM unless noted.
A further experiment relates to K-562 leukemia. The conditions noted are these: 10 µM unless noted.
The test system of a further experiment is MALME-3M melanoma. The conditions noted are these: 10 µM unless noted.
The next experiment relates to MDA-MB-231 breast. As to conditions: 10 µM unless noted.
The next experiment relates to RXF 393 renal. As to conditions: 10 µM unless noted.
The next experiment has as its system SF-268 CNS. The conditions noted are these: 10 µM unless noted.
The next experiment deals with SF-295 CNS. As to conditions: 10 µM unless noted.
Another experiment relates to SF-539 CNS. As to conditions: 10 µM unless noted.
A further experiment deals with UACC-257 melanoma. The conditions noted are these: 10 µM unless noted.
The subject of another experiment is M14 melanoma. As to conditions: 10 µM unless noted.
Another experiment relates to HCT-15 colon. As to conditions: 10 µM unless noted.
The subject of the next experiment is HT29 colon. The conditions noted are these: 10 µM unless noted.
Another experiment concerns SNB-75 CNS. The conditions noted are these: 10 µM unless noted.
A further experiment deals with SNB-19 CNS. As to conditions: 10 µM unless noted.
The test system of another experiment is U251 CNS. As to conditions: 10 µM unless noted.
For another experiment, the system named is PC-3 prostate. As to conditions: 10 µM unless noted.
In a further experiment the test system is SK-MEL-5 melanoma. As to conditions: 10 µM unless noted.
The subject of another experiment is UACC-62 melanoma. As to conditions: 10 µM unless noted.
Another experiment concerns LOX IMVI melanoma. As to conditions: 10 µM.
Another experiment concerns SK-MEL-28 melanoma. As to conditions: 10 µM unless noted.

About 83,000 compounds went through this panel and 20% of them were active in at least one assay; those are over-represented in the sample as a whole.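 Note: values are percent growth. 100 is the growth of untreated cells, values between 100 and 0 indicate rising inhibition; between -100 and 0 indicates cell death.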 A number with no mark means an inactive call. Active and inactive are the calls of the source. Rule for the calls: active = growth percent below 10; inactive = the rest.

As for `CCCCCCCCCCCCCCCCCC1=NCCCN1CCO`, the growth was 108% with DU-145 prostate; 100% in the experiment on K-562 leukemia; 97.4% with MALME-3M melanoma; 87.8% with MDA-MB-231 breast; 124% in the experiment with RXF 393 renal; 98.9% with SF-268 CNS. Further, the growth was 96% in the experiment with SF-295 CNS; 103% in the experiment with SF-539 CNS; 96.1% with UACC-257 melanoma; 99.7% in the experiment with M14 melanoma; 94% in the experiment on HCT-15 colon; 101% in the experiment on HT29 colon. Moreover, the growth in the experiment on SNB-75 CNS was 105%; with SNB-19 CNS, 101%; with U251 CNS, 98.2%; in the experiment on PC-3 prostate it was 95.9%; in the experiment on SK-MEL-5 melanoma, 103%; in the experiment with UACC-62 melanoma, 111%. In addition, the values for the growth with LOX IMVI melanoma and in the experiment with SK-MEL-28 melanoma were 96.4% and 108%, respectively.
As for `OC(c1cc2ccc(C(F)(F)F)cc2c2cc(C(F)(F)F)ccc12)C1CCCCN1` (centres undefined), the growth in the experiment on DU-145 prostate is -99.3% (active); in the experiment with K-562 leukemia, -95% (active); with MALME-3M melanoma, -72.6% (active); in the experiment with MDA-MB-231 breast, -79.1% (active); in the experiment on RXF 393 renal, -79.6% (active); in the experiment on SF-268 CNS, -81.7% (active). Also, the growth with SF-295 CNS was -96% (active); in the experiment with SF-539 CNS it was -88.1% (active); in the experiment with UACC-257 melanoma, -86.4% (active); in the experiment on M14 melanoma it was -85.2% (active); in the experiment on HCT-15 colon, -90.4% (active); with HT29 colon it was -100% (active). The growth in the experiment with SNB-75 CNS was -94.4% (active); with SNB-19 CNS, -80.6% (active); in the experiment with U251 CNS, -100% (active); in the experiment with PC-3 prostate, -95.2% (active); in the experiment with SK-MEL-5 melanoma, -95.4% (active); in the experiment with UACC-62 melanoma, -96.5% (active). Besides, the growth was -100% (active) in the experiment with LOX IMVI melanoma and -99.3% (active) in the experiment with SK-MEL-28 melanoma.
In the case of `O=C1C=CC(=O)N1c1cccc2c1CCCC2`, the growth with DU-145 prostate was 103%; with K-562 leukemia it was 57.1%; with MALME-3M melanoma, 85.5%; with MDA-MB-231 breast, 106%; in the experiment on RXF 393 renal it was 94.1%; in the experiment on SF-268 CNS, 101%. For the same molecule, the growth with SF-295 CNS is 90.6%; in the experiment on SF-539 CNS it was 105%; in the experiment on UACC-257 melanoma, 103%; in the experiment with M14 melanoma, 110%; in the experiment on HCT-15 colon it was 98.4%; in the experiment on HT29 colon, 102%. For the same molecule, the growth with SNB-75 CNS was 85.9%; in the experiment on SNB-19 CNS, 92.6%; in the experiment with U251 CNS, 98.2%; in the experiment on PC-3 prostate, 98.9%; in the experiment on SK-MEL-5 melanoma, 102%; with UACC-62 melanoma, 99.3%. The growth was 107% with LOX IMVI melanoma and 99.1% in the experiment on SK-MEL-28 melanoma.
Turning to `CN(C)CCSC1=Nc2ccc(Cl)cc2C(c2ccccc2Cl)N(C)C1` (centres undefined), the growth in the experiment on DU-145 prostate is 94.2%; in the experiment with K-562 leukemia it was 47.9%; in the experiment with MALME-3M melanoma, 58.8%; with MDA-MB-231 breast, 51.1%; in the experiment with RXF 393 renal, 104%; in the experiment on SF-268 CNS, 86.3%. The growth was 59.7% with SF-295 CNS; 58% with SF-539 CNS; 72.3% in the experiment on UACC-257 melanoma; 60.3% with M14 melanoma; 62.5% with HCT-15 colon; 50.9% in the experiment on HT29 colon. The growth was 11.9% in the experiment with SNB-75 CNS; 63.1% in the experiment with SNB-19 CNS; 71.2% in the experiment on U251 CNS; 48.5% with PC-3 prostate; 68.7% in the experiment with SK-MEL-5 melanoma; 29.2% in the experiment with UACC-62 melanoma. In addition, the growth in the experiment with SK-MEL-28 melanoma is 70.9%.
Take `CC(C)(C)c1ccc(O)c(-c2ccccc2)c1`: the growth in the experiment on DU-145 prostate was 115%; with K-562 leukemia, 105%; with MALME-3M melanoma it was 130%; with MDA-MB-231 breast, 120%; in the experiment with RXF 393 renal it was 112%; in the experiment with SF-268 CNS, 105%. Moreover, the growth in the experiment with SF-295 CNS was 126%; in the experiment on SF-539 CNS it was 108%; in the experiment on UACC-257 melanoma it was 90.1%; in the experiment on M14 melanoma it was 121%; with HCT-15 colon, 102%; in the experiment on HT29 colon, 107%. In addition, the growth was 121% in the experiment on SNB-19 CNS; 96.3% in the experiment with U251 CNS; 95.2% with PC-3 prostate; 116% in the experiment with SK-MEL-5 melanoma; 103% in the experiment on UACC-62 melanoma; 103% in the experiment with LOX IMVI melanoma. Further, the growth with SK-MEL-28 melanoma is 119%.
Turning to `Cc1cc(C(=O)c2ccc(Cl)cc2)ccc1O`, the growth in the experiment with DU-145 prostate was 98.2%; in the experiment with K-562 leukemia, 112%; with MALME-3M melanoma, 112%; in the experiment on MDA-MB-231 breast it was 94.3%; in the experiment on RXF 393 renal it was 75.7%; in the experiment with SF-268 CNS, 92.5%. Moreover, the growth with SF-295 CNS was 90.3%; in the experiment with SF-539 CNS, 93%; in the experiment with UACC-257 melanoma it was 115%; in the experiment on M14 melanoma it was 89.2%; in the experiment on HCT-15 colon, 112%; in the experiment with HT29 colon, 99.1%. Besides, the growth in the experiment on SNB-75 CNS was 96%; in the experiment on SNB-19 CNS, 116%; in the experiment on SK-MEL-5 melanoma, 95.3%; in the experiment on UACC-62 melanoma, 89.8%; in the experiment on LOX IMVI melanoma, 99.3%; in the experiment on SK-MEL-28 melanoma, 105%.
As for `COc1c(C)c2c(c(O)c1C/C=C(\C)CCC(=O)O)C(=O)OC2`, the growth with DU-145 prostate was 50.8%; in the experiment on K-562 leukemia it was 20.2%; in the experiment on MALME-3M melanoma, 38.8%; in the experiment with MDA-MB-231 breast it was 57%; in the experiment on RXF 393 renal it was 50.7%; with SF-268 CNS, 34.8%. Also, the growth in the experiment on SF-295 CNS is 16.8%; in the experiment with SF-539 CNS, 40.7%; with UACC-257 melanoma, 13.2%; with M14 melanoma, 20.4%; with HCT-15 colon it was 20.7%; with HT29 colon, 13.3%. Further, the growth with SNB-75 CNS is 48.1%; with SNB-19 CNS, 42.3%; in the experiment on PC-3 prostate it was 40.3%; with SK-MEL-5 melanoma it was 23.6%; with UACC-62 melanoma, 41.7%; with LOX IMVI melanoma, 12.1%. In addition, the growth in the experiment with SK-MEL-28 melanoma is 31.3%.
Regarding `O=C(NOC(=O)c1ccccc1)c1ccccc1`, the growth in the experiment on DU-145 prostate was 112%; in the experiment with K-562 leukemia it was 40.8%; with MALME-3M melanoma, 109%; in the experiment with MDA-MB-231 breast, 111%; with RXF 393 renal it was 110%; in the experiment with SF-268 CNS, 101%. For the same molecule, the growth in the experiment with SF-295 CNS is 112%; in the experiment with SF-539 CNS, 102%; in the experiment with UACC-257 melanoma it was 124%; in the experiment on M14 melanoma, 104%; in the experiment with HCT-15 colon, 101%; in the experiment with HT29 colon it was 110%. The growth in the experiment with SNB-75 CNS was 108%; in the experiment on SNB-19 CNS, 109%; in the experiment on PC-3 prostate, 90.2%; with SK-MEL-5 melanoma, 105%; in the experiment with UACC-62 melanoma it was 109%; in the experiment with LOX IMVI melanoma, 100%. In addition, in the experiment with SK-MEL-28 melanoma, the growth is 119%.
